Source: PubChem BioAssay (Fisher Drug Discovery Resource Center)
hcGAS inh – human cGAS inhibition; Q8N884; recombinant h-cGAS, ATP depletion, Kinase-Glo luminescence; inhibition, % at 12.5 µM; actives 0.081% (n = 290,000);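 also: 0% = vehicle reaction and 100% = reaction without DNA for no activity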
Target sequence (Q8N884 whole entry, looked up): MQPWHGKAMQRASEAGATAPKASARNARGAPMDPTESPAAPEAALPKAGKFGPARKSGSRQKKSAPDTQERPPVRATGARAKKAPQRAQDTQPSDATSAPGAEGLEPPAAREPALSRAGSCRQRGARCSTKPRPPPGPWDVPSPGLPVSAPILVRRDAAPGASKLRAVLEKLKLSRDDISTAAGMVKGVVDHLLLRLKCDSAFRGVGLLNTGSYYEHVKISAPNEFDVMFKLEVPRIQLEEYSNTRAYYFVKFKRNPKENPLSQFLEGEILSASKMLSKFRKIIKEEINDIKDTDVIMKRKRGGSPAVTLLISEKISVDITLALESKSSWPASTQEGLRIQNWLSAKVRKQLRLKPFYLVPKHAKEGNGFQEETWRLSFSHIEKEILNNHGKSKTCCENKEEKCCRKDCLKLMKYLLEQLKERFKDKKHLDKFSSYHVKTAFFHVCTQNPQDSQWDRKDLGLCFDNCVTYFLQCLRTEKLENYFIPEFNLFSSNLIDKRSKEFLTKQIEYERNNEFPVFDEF
NPYLR7 ag – activates Aedes aegypti NPYLR7 receptor | HEK293T NPYLR7/Galpha15, GCaMP6s calcium fluorescence | activation, % at 10 µM | actives 0.15% (n = 270,000) | AID 1259423; in the data active = activation above about 40%;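 also: 0% = vehicle and 100% = reference agonist at the receptor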
mcGAS inh – inhibitors of mouse cGAS | actives 0.15% (n = 160,000) | inhibition, % at 12.5 µM | Q8C6L5 | recombinant cGAS, Kinase-Glo ATP depletion luminescence;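 also: 0% = negative control wells and 100% = reference inhibitor with no enzyme activity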
An asterisk follows results filed as active; x = not tested or not shown; + = active, no number; ! = repeats disagree. Most compounds without a hit are left out; they make up all but 0.24% or so of the library. Rule as the data show it, unless noted: active = inhibition above about 40%; inactive = the rest.

SMILES	hcGAS inh	NPYLR7 ag	mcGAS inh
CC(C)Oc1ccc(S(=O)(=O)N2CCCCC2)cc1NC(=O)CSc1nncn1C1CC1	-1	-4	56*
CCOCCn1cc(C2CCN(C(=O)c3c(F)c(F)cc(F)c3F)CC2)c2ccccc21	4	-6	2
N#Cc1c(SCc2ccccc2C(F)(F)F)sc2c(O)cc(=O)[nH]c12	6	-1	63*
O=C1c2ccc(O)c(O)c2C(=O)c2c(O)ccc(O)c21	47*	x	79*
CC(=O)Nc1cccc(NC(=O)CSc2nc3c(-c4ccccc4)c(C)nn3c(=O)[nH]2)c1	28	5	-4
NC(=O)c1c(F)cccc1-c1cccnc1	-5	8	-18
COc1ccc(Cl)cc1NC(=O)/C(C#N)=C/c1coc2ccc(C)cc2c1=O	11	50*	x
COC(=O)c1cc(N)c(/C=C/c2cccs2)s1	-7	184*	x
N#Cc1c(-c2ccccc2)cc(=O)n2c1[nH]c1ccccc12	1	4	x
C=CCN1C=CC(=CC=C(C#N)C#N)C=C1	-4	72*	x
Cc1ccccc1Cn1c(=O)c(C(=O)NCc2cccnc2)nn(-c2ccc(C(C)C)cc2)c1=O	-3	0	-4
NS(=O)(=O)c1ccc(CCN2C(=O)c3cccc4cccc(c34)C2=O)cc1	1	-4	-2
CCCC(=O)N1CCN(C(=O)c2cn(C)cc3c(=O)n(-c4ccccc4)nc2-3)CC1	-13	0	-10
CCCC(=O)NC(N)=Nc1nc(C)c2cc(C)ccc2n1	-7	-6	-2
CN1CCN(c2cc(OCCNS(=O)(=O)c3ccc(F)cc3)ncn2)CC1	-5	0	x
CSc1nnc2c(n1)OC(c1cc(Br)c(OC(=O)c3ccc([N+](=O)[O-])cc3)c(Br)c1)Nc1ccccc1-2 (centres undefined)	6	7	42*
O=c1c2c(nc(SCc3ccccc3)n1-c1ccc(Cl)cc1)CCS2	-4	1	-7
O=C1CNc2c(c(=O)oc3ccccc23)N1	52*	2	x
COc1ccc(-n2ccnc2-c2nc(-c3cccs3)oc2C)cn1	-10	57*	x
CCOC(=O)c1ccc(N=c2oc3ccccc3cc2-c2nc3ccccc3[nH]2)cc1	-4	0	-5
N#Cc1cc(I)c(O)c([N+](=O)[O-])c1	67*	-7	x
CCCCN(C)C1=CC2=CC(=C(C#N)C#N)CCC2CC1 (centres undefined)	-9	+	-5
OC(c1ccccc1)=c1ccc2cccc3ncnc1c23	-6	2	x
Cc1cc(O)c(CN2CCN(CCO)CC2)c2c1C(=O)/C(=C/c1ccc(F)cc1)O2	-7	15	-7
CS(=O)(=O)N=C1C=C(S(=O)(=O)c2ccccc2)C(=O)c2ccccc21	55*	2	x
SMILES	hcGAS inh	NPYLR7 ag	mcGAS inh
OCCN(CCO)c1nc(N2CCCCC2)c2nc(N(CCO)CCO)nc(N3CCCCC3)c2n1	1	75*!	-3
CCn1cc(C(=O)O)c(=O)c2cnc(N3CCNCC3)nc21	-4	70*!	-7
O=C(Nc1ccc(Cl)cn1)c1[nH]ncc1[N+](=O)[O-]	60*	1	x
CCCCn1c(O)c(C=C2C=Nc3ccccc32)c(=O)[nH]c1=O	0	6	6
CCn1cc(C(=O)O)c(=O)c2cc(F)c(N3CCNCC3)cc21	-2	-3	-4
Nc1nc(-c2ccncc2)cs1	4	8	x
CN(C)C(N)=NCCC[C@H](N)C(=O)O	-2	-2	-3
N#CC1C(=N)C(C#N)(C#N)C(c2cccs2)C2CSCC=C12 (centres undefined)	-2	17	x
COc1cc(/C=C2\C(=O)N(c3ccc(Cl)c(C(=O)O)c3)N=C2C)cc([N+](=O)[O-])c1O	-3	3	26
CCc1cccc(NC(=O)CSc2nccn3nc(-c4ccc(C)cc4)cc23)c1	-5	-1	-8
CN1[C@H]2CC[C@@H]1CN(C(=O)c1ccc(N(C)S(C)(=O)=O)cc1)CC2	0	0	-13
CC(C)c1ccc(C2c3c(n(C)c(=O)[nH]c3=O)N=C3COC(=O)C32)cc1 (centres undefined)	-11	-1	-9
O=C(NCc1ccccn1)c1ccc(NC(=O)c2ccco2)cc1	-14	19	x
COc1ccc(CNC(=O)c2sc3nc4c(c(C(F)(F)F)c3c2N)CN(C(C)=O)CC4)cc1	-5	-7	x
CC(ON=C1CCN(C(=O)Nc2ccccc2)CC1)C(=O)NCC(F)(F)F (centres undefined)	-10	x	x
CCS(=O)(=O)Oc1ccc(CN(C(=O)Nc2ccccc2C(F)(F)F)C(C)C)cc1	-15	-4	-7
O=c1[nH]c2cc(Cl)c(Br)cc2o1	24	-3	42*
COc1ccc(-c2cc(C(=O)NCc3ccco3)n3nc(C(C)(C)C)cc3n2)cc1	-7	-3	-9
C=CCOc1ccc(C=C(C#N)C(=O)c2ccc(OC)cc2)cc1	2	2	58*
Nc1ccc2oc(=O)[nH]c2c1	-9	2	-6
CC(SC12CC3CC(CC(C3)C1)C2)C(=O)O (centres undefined)	-8	x	-5
COc1ccc(CN2C3CCC2CC(NC(=O)C24CC[C@@](C)(C(=O)O2)C4(C)C)C3)c(OC)c1 (some centres undefined)	-5	3	76*
CCN1CCN(C(=O)c2ccc(Cn3ccsc3=NC(=O)c3ccc(OC)c(OC)c3)o2)CC1	-16	45*	x
CN(C)c1cc(C(=O)NC(c2ccccc2)C2CCCC2)ccn1 (centres undefined)	-4	-1	x
Cc1ccc(CN(Cc2ccc3c(c2)OCO3)C(=O)CN(CC2CCCO2)C(=O)Nc2ccc(F)cc2F)o1 (centres undefined)	-4	12	-3
SMILES	hcGAS inh	NPYLR7 ag	mcGAS inh
Oc1ccccc1C(Nc1ccccn1)c1ccc2cccnc2c1O (centres undefined)	6	2	x
N#CC(=CC1C(=O)N(c2c(Cl)cccc2Cl)c2ccccc21)C(N)=NCc1ccccc1 (centres undefined)	-4	-11	x
Cc1nc(N)c(C#N)c(-c2cccs2)c1C	-1	1	x
CC(C)(N)COc1ccc(C(F)(F)F)cn1	-11	5	x
O=C1CSC(=S)N1N=Cc1cc(Br)c(O)c(Br)c1	43*	67*	60*
O=C(O)c1cc2cc(Cl)ccc2[nH]1	6	-7	9
CN1CCC2(CC1)CN(C(=O)CN(C)Cc1cccnc1)CCN2C	-6	-7	-12
CC(=O)Nc1ccc2c3c(cccc13)C(=O)N(c1ccccc1)C2=O	-6	-1	-5
N#Cc1c(C(F)(F)F)cc(=O)n2c1[nH]c1ccccc12	46*	-3	x
O=C(NC1CSc2c1nc1ccccc1c2C(=O)O)c1ccccc1 (centres undefined)	41*	2	x
COc1ccc(-c2[nH]n(-c3nc4ccccc4s3)c(=O)c2C=NCCN2CCOCC2)cc1	-3	-3	x
CCOc1ncccc1C(=O)N1CCOC(COCc2ccccc2F)C1 (centres undefined)	-4	-5	-4
Cc1[nH]c(/C=C2\C(=O)Nc3ccccc32)c(C)c1CCC(=O)O	-1	74*	x
